# Measured values published in publication PMC7862700, “An all-to-all approach to the identification of sequence-specific readers for epigenetic DNA modifications on cytosine”.
# Key:
# Assay in all cases: DAPPL (digital affinity profiling via proximity ligation, sequencing); 10 mM Tris-HCl pH 7.5, 50 mM NaCl, 1 mM DTT, 4% glycerol, room temperature, 30 min; GST-TFs on glutathione beads, 16-mer random dsDNA library, 0.1% formaldehyde crosslink after washing; high values mean tight binding
# FEV = target: T1, FEV (Homo sapiens, UniProt Q99581 1-238); details: protein: recombinant; tags: N-terminal GST; dsDNA, one strand shown
# T1 sequence: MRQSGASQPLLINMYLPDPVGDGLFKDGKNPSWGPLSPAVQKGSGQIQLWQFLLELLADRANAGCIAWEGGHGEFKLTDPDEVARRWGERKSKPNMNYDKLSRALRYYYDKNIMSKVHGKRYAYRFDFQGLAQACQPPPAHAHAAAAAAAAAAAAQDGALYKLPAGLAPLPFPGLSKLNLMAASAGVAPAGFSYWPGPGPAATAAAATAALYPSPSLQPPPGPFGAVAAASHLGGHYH
# Procedure, shortened: (§1)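 Pools of DNA-barcoded human transcription factors, expressed in yeast as GST fusions on glutathione beads and combined with a tag-only sample, were incubated with 200 nmole of a 16-mer random double-stranded DNA library. Incubation took 30 min at room temperature in Tris/NaCl/DTT/glycerol buffer and was followed by washing, 0.1% formaldehyde crosslinking, proximity ligation (BsaI/T4 ligase, 1 h, 37 °C), PCR amplification and sequencing on an Illumina NextSeq500. Binding signal is the ratio of a hexamer's read frequency for a factor to its frequency for the tag-only sample.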
# ETV5 = ETV5 (Homo sapiens, UniProt P41161 1-510); details: protein: recombinant; tags: N-terminal GST; dsDNA, one strand shown
# Procedure, shortened: as §1
# HSF1 = HSF1 (Homo sapiens, UniProt Q00613 1-529); details: protein: recombinant; tags: N-terminal GST; chain copies: 3; dsDNA, one strand shown
# Procedure, shortened: as §1
# SPIC = target: T2, SPIC (Homo sapiens, UniProt Q8N5J4 1-248); details: protein: recombinant; tags: N-terminal GST; dsDNA, one strand shown
# T2 sequence: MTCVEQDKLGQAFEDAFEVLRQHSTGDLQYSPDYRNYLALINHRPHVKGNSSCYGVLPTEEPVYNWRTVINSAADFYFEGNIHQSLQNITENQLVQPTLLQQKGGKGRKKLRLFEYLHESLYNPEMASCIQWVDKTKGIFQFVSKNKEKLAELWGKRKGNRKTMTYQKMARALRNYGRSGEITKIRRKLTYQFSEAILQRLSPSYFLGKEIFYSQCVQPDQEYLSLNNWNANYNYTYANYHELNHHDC
# Procedure, shortened: as §1
# ELF4 = ELF4 (Homo sapiens, UniProt Q99607 1-663); details: protein: recombinant; tags: N-terminal GST; dsDNA, one strand shown
# Procedure, shortened: as §1
# ELK4 = target: T3, ELK4 (Homo sapiens, UniProt P28324-2 1-405); details: protein: recombinant; tags: N-terminal GST; dsDNA, one strand shown
# T3 sequence: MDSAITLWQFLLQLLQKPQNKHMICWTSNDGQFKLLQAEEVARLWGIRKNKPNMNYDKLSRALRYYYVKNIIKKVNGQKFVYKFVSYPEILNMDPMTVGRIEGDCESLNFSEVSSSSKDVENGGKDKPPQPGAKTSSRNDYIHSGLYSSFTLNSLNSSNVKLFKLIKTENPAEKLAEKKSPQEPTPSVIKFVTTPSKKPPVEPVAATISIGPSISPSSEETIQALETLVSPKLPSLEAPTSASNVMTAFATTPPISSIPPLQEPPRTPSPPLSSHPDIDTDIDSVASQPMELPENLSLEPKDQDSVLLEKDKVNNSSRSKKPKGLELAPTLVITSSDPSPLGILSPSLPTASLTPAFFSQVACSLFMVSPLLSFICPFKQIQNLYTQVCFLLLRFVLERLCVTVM
# Procedure, shortened: as §1
# ETV2 = target: T4, ETV2 (Homo sapiens, UniProt O00321 1-342); details: protein: recombinant; tags: N-terminal GST; dsDNA, one strand shown
# T4 sequence: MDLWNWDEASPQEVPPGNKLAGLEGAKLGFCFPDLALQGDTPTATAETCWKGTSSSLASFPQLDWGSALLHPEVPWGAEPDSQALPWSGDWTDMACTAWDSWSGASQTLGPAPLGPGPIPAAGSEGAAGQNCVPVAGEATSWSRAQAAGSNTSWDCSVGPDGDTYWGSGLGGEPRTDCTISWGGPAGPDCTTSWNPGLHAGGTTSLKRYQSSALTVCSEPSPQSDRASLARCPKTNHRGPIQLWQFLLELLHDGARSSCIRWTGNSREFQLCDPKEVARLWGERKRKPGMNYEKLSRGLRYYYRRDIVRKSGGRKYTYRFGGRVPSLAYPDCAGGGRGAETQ
# Procedure, shortened: as §1
# ELF3 = target: T5, ELF3 (Homo sapiens, UniProt P78545 1-371); details: protein: recombinant; tags: N-terminal GST; dsDNA, one strand shown
# T5 sequence: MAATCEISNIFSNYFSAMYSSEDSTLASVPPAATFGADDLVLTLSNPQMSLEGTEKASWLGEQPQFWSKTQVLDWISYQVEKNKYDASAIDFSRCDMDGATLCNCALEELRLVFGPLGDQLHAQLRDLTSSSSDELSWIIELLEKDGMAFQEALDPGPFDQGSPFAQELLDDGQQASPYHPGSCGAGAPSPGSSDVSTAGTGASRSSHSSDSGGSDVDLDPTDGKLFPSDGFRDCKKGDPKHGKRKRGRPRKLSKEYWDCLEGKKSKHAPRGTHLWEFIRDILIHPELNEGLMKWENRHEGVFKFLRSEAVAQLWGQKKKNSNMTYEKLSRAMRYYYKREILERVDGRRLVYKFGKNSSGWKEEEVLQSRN
# Procedure, shortened: as §1
# CRX = CRX (Homo sapiens, UniProt O43186 1-299); details: protein: recombinant; tags: N-terminal GST; dsDNA, one strand shown
# Procedure, shortened: as §1
# HSF1, sequence (Q00613 whole entry): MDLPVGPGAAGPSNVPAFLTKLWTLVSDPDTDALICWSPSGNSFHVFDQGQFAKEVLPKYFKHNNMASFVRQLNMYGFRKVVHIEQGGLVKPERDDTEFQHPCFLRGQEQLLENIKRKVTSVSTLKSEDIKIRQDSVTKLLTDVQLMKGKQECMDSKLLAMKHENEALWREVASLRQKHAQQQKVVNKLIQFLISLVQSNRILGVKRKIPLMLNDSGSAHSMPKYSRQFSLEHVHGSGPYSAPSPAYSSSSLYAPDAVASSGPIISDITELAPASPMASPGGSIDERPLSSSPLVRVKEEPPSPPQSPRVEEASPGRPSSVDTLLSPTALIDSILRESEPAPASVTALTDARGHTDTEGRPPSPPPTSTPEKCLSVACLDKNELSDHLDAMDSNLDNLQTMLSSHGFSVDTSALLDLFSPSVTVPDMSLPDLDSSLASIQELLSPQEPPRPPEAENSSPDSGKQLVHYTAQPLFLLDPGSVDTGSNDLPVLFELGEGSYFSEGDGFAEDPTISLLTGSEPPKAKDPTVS
# CRX, sequence (O43186 whole entry): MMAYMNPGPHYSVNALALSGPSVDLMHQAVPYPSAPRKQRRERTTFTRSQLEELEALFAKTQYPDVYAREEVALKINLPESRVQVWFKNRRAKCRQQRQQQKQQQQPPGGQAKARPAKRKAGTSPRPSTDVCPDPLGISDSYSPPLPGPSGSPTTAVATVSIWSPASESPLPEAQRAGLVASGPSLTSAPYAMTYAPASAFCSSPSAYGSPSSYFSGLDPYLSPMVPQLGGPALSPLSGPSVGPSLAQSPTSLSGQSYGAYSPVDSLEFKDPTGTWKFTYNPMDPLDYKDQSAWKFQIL
# ELF4, sequence (Q99607 whole entry): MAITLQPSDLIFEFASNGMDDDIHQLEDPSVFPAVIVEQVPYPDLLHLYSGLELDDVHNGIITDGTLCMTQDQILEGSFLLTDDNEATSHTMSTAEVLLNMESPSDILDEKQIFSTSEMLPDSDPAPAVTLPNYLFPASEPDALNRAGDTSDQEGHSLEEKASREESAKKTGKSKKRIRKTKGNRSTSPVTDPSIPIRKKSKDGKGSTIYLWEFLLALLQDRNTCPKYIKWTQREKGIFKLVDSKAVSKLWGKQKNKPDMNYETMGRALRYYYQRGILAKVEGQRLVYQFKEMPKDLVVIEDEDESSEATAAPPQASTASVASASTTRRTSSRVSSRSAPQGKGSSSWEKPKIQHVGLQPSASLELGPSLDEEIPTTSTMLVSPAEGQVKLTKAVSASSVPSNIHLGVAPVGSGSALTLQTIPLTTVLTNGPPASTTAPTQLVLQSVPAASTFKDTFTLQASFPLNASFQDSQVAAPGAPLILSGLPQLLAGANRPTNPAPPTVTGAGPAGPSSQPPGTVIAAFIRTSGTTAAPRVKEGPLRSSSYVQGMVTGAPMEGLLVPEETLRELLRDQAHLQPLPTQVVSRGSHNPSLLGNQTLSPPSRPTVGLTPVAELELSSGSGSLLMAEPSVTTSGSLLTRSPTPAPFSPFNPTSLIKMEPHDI
# ETV5, sequence (P41161 whole entry): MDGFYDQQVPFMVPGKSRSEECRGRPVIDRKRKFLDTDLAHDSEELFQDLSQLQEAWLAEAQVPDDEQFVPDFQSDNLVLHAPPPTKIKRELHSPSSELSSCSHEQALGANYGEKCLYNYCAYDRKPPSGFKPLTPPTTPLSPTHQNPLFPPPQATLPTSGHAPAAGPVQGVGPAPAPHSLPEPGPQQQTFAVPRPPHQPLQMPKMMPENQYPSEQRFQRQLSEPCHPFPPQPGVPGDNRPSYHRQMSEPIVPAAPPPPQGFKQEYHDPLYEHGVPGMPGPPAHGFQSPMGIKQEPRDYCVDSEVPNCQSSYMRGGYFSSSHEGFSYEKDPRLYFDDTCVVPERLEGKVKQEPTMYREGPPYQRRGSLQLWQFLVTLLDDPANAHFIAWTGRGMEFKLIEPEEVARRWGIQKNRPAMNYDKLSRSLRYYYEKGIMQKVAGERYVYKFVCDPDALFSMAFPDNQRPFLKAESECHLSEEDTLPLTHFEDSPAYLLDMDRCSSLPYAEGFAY
sequence,measurement,setting,value
GGCTCT,binding signal,FEV,"1.35 fold enrichment (6-mer frequency, TF over GST control)"
same,binding signal,ETV5,"1.19 fold enrichment (6-mer frequency, TF over GST control)"
same,binding signal,HSF1,"1.32 fold enrichment (6-mer frequency, TF over GST control)"
same,binding signal,SPIC,"1.34 fold enrichment (6-mer frequency, TF over GST control)"
same,binding signal,ELF4,"1.37 fold enrichment (6-mer frequency, TF over GST control)"
same,binding signal,ELK4,"1.22 fold enrichment (6-mer frequency, TF over GST control)"
same,binding signal,ETV2,"1.4 fold enrichment (6-mer frequency, TF over GST control)"
same,binding signal,ELF3,"1.44 fold enrichment (6-mer frequency, TF over GST control)"
same,binding signal,CRX,"1.27 fold enrichment (6-mer frequency, TF over GST control)"
